Inconclusive results are not listed. Active and inactive are the calls of the source. Calls follow the shape of the full dose curve.
biological target: Vitamin D3 receptor (Homo sapiens) (UniProt P11473); assay: qHTS assay to identify small molecule agonists of the vitamin D receptor (VDR) signaling pathway (AID 743222); conditions: HEK293T VDR-UAS-bla, beta-lactamase FRET ratio, 16 h; series mostly up to 63.5 µM
Excerpt: National Center for Advancing Translational Sciences [NCATS]
NIH Chemical Genomics Center [NCGC]
U.S. Environmental Protection Agency [EPA]
National Institutes of Environmental Health Sciences [NIEHS]
National Toxicology Program [NTP]
U.S. Food and Drug Administration [FDA]
The vitamin D receptor (VDR), a member of nuclear hormone receptor superfamily, plays a critical role in calcium homeostasis and bone metabolism. It is also involved in cell differentiation and growth, and thrombogenicity.
Tox21 Assay Protocol Summary:
VDR-bla cells were dispensed at 2,000 cells/6 uL/well into black wall/clear-bottom 1536-well plates using a Multidrop Combi (Thermo Fisher Scientific, Waltham, MA) dispenser. After the assay plates were incubated at a 37C and 5% CO2 for 4 h, 23 nL of compounds dissolved in DMSO, positive controls or DMSO only was transferred to the assay plate by a Pintool station (Kalypsys, San Diego, CA). The plates were incubated at 37C and 5% CO2 for 16 h. After 1 uL of LiveBLAzerTM B/G FRET substrate was added using a Bioraptr Flying Reagent Dispenser (FRD) workstation (Beckman Coulter, Indianapolis, IN, USA), the plates were incubated at room temperature for 2 h, and fluorescence intensity was measured by an Envision plate reader (PerkinElmer, Shelton, CT).

Vitamin D3 receptor (Homo sapiens), sequence (P11473 whole entry, looked up): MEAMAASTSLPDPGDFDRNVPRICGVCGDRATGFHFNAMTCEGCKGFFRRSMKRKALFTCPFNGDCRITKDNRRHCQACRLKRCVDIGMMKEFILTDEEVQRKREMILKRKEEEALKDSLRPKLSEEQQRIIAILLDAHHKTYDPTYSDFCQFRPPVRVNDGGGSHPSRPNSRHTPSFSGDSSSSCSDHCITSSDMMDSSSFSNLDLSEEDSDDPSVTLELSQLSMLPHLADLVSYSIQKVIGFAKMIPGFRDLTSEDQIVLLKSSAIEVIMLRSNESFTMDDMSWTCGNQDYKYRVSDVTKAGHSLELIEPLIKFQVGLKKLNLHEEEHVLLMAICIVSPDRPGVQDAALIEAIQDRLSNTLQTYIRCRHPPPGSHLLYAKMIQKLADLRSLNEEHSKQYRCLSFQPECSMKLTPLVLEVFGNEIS

Structure (SMILES)	outcome
C=CCc1ccc2c(c1)OCO2	inactive
O=C(Nc1ccc(Br)cc1)c1cc(Br)cc(Br)c1O	inactive
CCCCCCCCCCCOC(=O)c1ccccc1C(=O)OCCCCCCCCCCC	inactive
CCCCC(CC)COC(=O)c1ccc(C(=O)OCC(CC)CCCC)c(C(=O)OCC(CC)CCCC)c1 (stereo not given)	inactive
CCCCOCCOP(=O)(OCCOCCCC)OCCOCCCC	inactive
CC(O)CCO (stereo not given)	inactive
CCOc1cc(C=O)ccc1O	inactive
Cc1cc(C)cc(C)c1	inactive
Nc1cccnc1	inactive
C=C(C)C(=O)OCC1CO1 (stereo not given)	inactive
Nc1ccc(-c2ccccc2)cc1	inactive
CNC(=O)Oc1cccc2c1OC(C)(C)O2	inactive
COC(=O)c1sccc1S(=O)(=O)NC(=O)Nc1nc(C)nc(OC)n1	inactive
Oc1cc(Cl)ccc1Cl	inactive
NC(=S)Nc1ccccc1	inactive
O=C(CCl)c1ccccc1	inactive
CC(C)c1ccc(CO)cc1	inactive
C=CC(=O)OCCO	inactive
C[C@]12CCC(=O)C(O)=C1CC[C@@H]1[C@@H]2CC[C@]2(C)C(=O)CC[C@@H]12	inactive
C1=Cc2cccc3cccc1c23	inactive

Structure (SMILES)	outcome
Nn1cnnc1	inactive
Nc1ccc(Cl)c(Cl)c1	inactive
O=C(O)C(F)(F)C(F)(F)C(F)(F)C(F)(F)C(F)(F)C(F)(F)C(F)(F)F	inactive
O=P(O)(O)CCCl	inactive
CCCCCc1cc(O)cc(O)c1	inactive
CCCCNC(=O)n1c(NC(=O)OC)nc2ccccc21	inactive
CCN(N=O)C(N)=O	inactive
Oc1c(Cl)c(Cl)c(Cl)c(Cl)c1Cl	inactive
CC(C)Oc1cc(-n2nc(C(C)(C)C)oc2=O)c(Cl)cc1Cl	inactive
c1ccc(P(c2ccccc2)c2ccccc2)cc1	inactive
NNC(N)=S	inactive
Nc1c(Cl)cc([N+](=O)[O-])cc1Cl	inactive
O=[N+]([O-])c1c(Cl)c(Cl)c(Cl)c(Cl)c1Cl	inactive
CCN(CC)C(=O)/C(Cl)=C(\C)OP(=O)(OC)OC	inactive
CC(C)(c1cc(Cl)c(O)c(Cl)c1)c1cc(Cl)c(O)c(Cl)c1	inactive
CNC(=O)N(C)c1nnc(C(C)(C)C)s1	inactive
Oc1ccc(-c2ccccc2)cc1	inactive
NNC(=S)NN	inactive
COc1ccc(C(CN(C)C)C2(O)CCCCC2)cc1 (stereo not given)	inactive
CC(C)NC(C)C	inactive

— PubChem BioAssay (Tox21)
